According to PubChem BioAssay (NCI):
Several values for one entry are separate records, joined by “and”; a condition that tells them apart may be missing. Identical values can stand only once. Compounds without any hit were thinned out: in the full panel of roughly 83,000, 20% have a hit.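 48-hour exposure, single concentration, 96-well plates; percent growth endpoint where 0 means no net growth. Active: below 10.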 Activity calls are given as the source filed them.

Tests used:
Test in all cases: NCI-60 one-dose screen, 48 h (100 = growth as untreated, 0 = no growth, -100 = all killed)
Conditions in all cases: 10 µM unless noted
BT-549 breast = system: BT-549 breast
MDA-MB-435 melanoma = system: MDA-MB-435 melanoma
SW-620 colon = system: SW-620 colon
MCF7 breast = system: MCF7 breast
HCT-116 colon = system: HCT-116 colon
HCC-2998 colon = system: HCC-2998 colon
KM12 colon = system: KM12 colon

SMILES | growth (BT-549 breast) | growth (MDA-MB-435 melanoma) | growth (SW-620 colon) | growth (MCF7 breast) | growth (HCT-116 colon) | growth (HCC-2998 colon) | growth (KM12 colon)
CCC(C)Oc1cc(/C=N/NC(=O)c2cnn3c2NC(c2ccccc2)C3)ccc1OC (configuration not stated) | 40.7% (inactive) | 0.38% (active) | 27.3% (inactive) | 18.5% (inactive) | 22% (inactive) | 72.3% (inactive) | 20.2% (inactive)
O=S(=O)(Nc1ccc(Cl)c(Cl)c1)c1ccc(-c2cnc(C3CC3)o2)cc1 | 56.2% (inactive) | -32.8% (active) | 12.8% (inactive) | 17.9% (inactive) | 26.1% (inactive) | 38.2% (inactive) | 20% (inactive)
COc1ccc(NS(=O)(=O)c2ccc(-c3cnc(C4CC4)o3)cc2)cc1 | 58.6% (inactive) | 1.55% (active) | 20.1% (inactive) | 29.4% (inactive) | 38.8% (inactive) | 85.9% (inactive) | 40.2% (inactive)
COc1ccc(/C=N/NC(=O)c2cnn(CC(O)Cc3ccccc3)c2N)cc1OC1CCCC1 (configuration not stated) | 75.7% (inactive) | 100% (inactive) | 98.9% (inactive) | 83.7% (inactive) | 90.4% (inactive) | 116% (inactive) | 35.2% (inactive)
COc1ccc(/C=C/C(=O)N2CCC(O)CC2)cc1OC1CCCC1 | 117% (inactive) | 103% (inactive) | 106% (inactive) | 95.4% (inactive) | 106% (inactive) | 111% (inactive) | 105% (inactive)
Nc1nc(-c2ccnc(Cl)c2)nn1-c1nc2ccccc2s1 | 106% (inactive) | 107% (inactive) | 106% (inactive) | 97.2% (inactive) | 107% (inactive) | 104% (inactive) | 101% (inactive)
OB(O)c1ccccc1 | 96.2% (inactive) | 109% (inactive) | 108% (inactive) | 111% (inactive) | 108% (inactive) | 109% (inactive) | 107% (inactive)
COc1cc(OCc2cccc(-c3ccc(C(O)c4nccs4)cc3)c2C)cc(OC)c1C=O (configuration not stated) | 39.6% (inactive) | 30.8% (inactive) | 56% (inactive) | 7.09% (active) | 23.1% (inactive) | 73.9% (inactive) | 71% (inactive)
O=C(c1ccccc1)C(Br)C(Br)c1cccc([N+](=O)[O-])c1 (configuration not stated) | 74.8% (inactive) | 22.5% (inactive) | -100% (active) | 24.8% (inactive) | -91% (active) | 89.5% (inactive) | 33.7% (inactive)
CCCCOC(=O)C1OC(Oc2ccc3c(C)cc(=O)oc3c2)[C@@H](OC(C)=O)C(OC(C)=O)C1OC(C)=O (some centres not stated) | 103% (inactive) | 101% (inactive) | 102% (inactive) | 91.5% (inactive) | 88.1% (inactive) | 109% (inactive) | 99.4% (inactive)
CCCCC(O)Cn1ncc(C(=O)OCC)c1NC(=O)NCc1ccccc1C(F)(F)F (configuration not stated) | 92% (inactive) | 99.5% (inactive) | 104% (inactive) | 94.1% (inactive) | 89.6% (inactive) | 108% (inactive) | 101% (inactive)
O=C1Nc2ccc(Cl)cc2/C1=N/N=C(c1ccccc1)c1ccccc1 | 100% (inactive) | 99.8% (inactive) | 94.1% (inactive) | 100% (inactive) | 97.9% (inactive) | 102% (inactive) | 93.4% (inactive)
CCN(CC)c1ccc(/C=C(\C#N)c2cc3ccccc3[nH]2)cc1 | 69.5% (inactive) | 1.8% (active) | 23.3% (inactive) | 23.7% (inactive) | 31.5% (inactive) | 77.8% (inactive) | 21.7% (inactive)
CCOC(=O)n1cc(C2=C(c3cn(C)c4ccccc34)COC2=O)c2ccccc21 | 26.8% (inactive) | -22.2% (active) | 20.9% (inactive) | 10.2% (inactive) | 10.6% (inactive) | 16.5% (inactive) | 2.55% (active)
CC1CCCCN1S(=O)(=O)c1ccc(CN=C=S)cc1 (configuration not stated) | 76% (inactive) | 47.2% (inactive) | -15.4% (active) | 10.2% (inactive) | 9.92% (active) | 103% (inactive) | 22.2% (inactive)
CCCCCCCCCCCCCCCC[N+]1(C)CCOCC1 | 15.1% (inactive) | 26.9% (inactive) | 6.63% (active) | 61.6% (inactive) | 18.2% (inactive) | 13.9% (inactive) | -94.4% (active)
NC(=O)c1cc(I)ccc1NC(=O)COc1ccccc1 | 69.3% (inactive) | -56% (active) | 23.5% (inactive) | 17.7% (inactive) | 19% (inactive) | 13.9% (inactive) | 19.9% (inactive)
CC1=CCC2C3(C)CCC2(C(C)C)C1C3 (configuration not stated) (tested in a mixture with another compound) |  |  |  | -76.9% [100 µM] (active) and -91.7% [100 µM] (active) |  |  | 
COc1ccc(/C=N/OCC(O)CNCc2ccccc2)cc1OC1CCCC1 (configuration not stated) | 90.9% (inactive) | 99.4% (inactive) |  | 93.9% (inactive) | 95.2% (inactive) | 110% (inactive) | 104% (inactive)
COc1ccc(/C=N/OCC(O)CN2CCC(O)CC2)cc1OC1CCCC1 (configuration not stated) | 88.7% (inactive) | 102% (inactive) |  | 94.7% (inactive) | 89.6% (inactive) | 101% (inactive) | 109% (inactive)
NC(=O)c1[nH]cnc1/N=N/SCC(N)C(=O)O (configuration not stated) |  |  |  | 45.4% [100 µM] (inactive) and 15.8% [100 µM] (inactive) |  |  | 
CC1OC(OC2C(O[C@H]3CC[C@@]4(C)C(=CC[C@H]5[C@@H]6C[C@@H]7O[C@]8(CC[C@H](C)CN8)[C@@H](C)[C@@H]7[C@@]6(C)CC[C@@H]54)C3)OC(CO)C(O)C2OC2OC(CO)C(O)C(O)C2O)C(O)C(O)C1O (some centres not stated) |  |  |  | 91.3% [100 µM] (inactive) and -95.2% [100 µM] (active) |  |  | 
CCCCCCCC/C=C\CCCCCCCCOc1cccc(CC(=O)NCC[N+]2(C)CCCCC2)c1 | 95.3% (inactive) | 82.1% (inactive) |  | 75.7% (inactive) | 71.5% (inactive) | 67.9% (inactive) | 43.6% (inactive)
CC(C)(C)c1cc(C2COC(=O)COCC(=O)OCCOCCOCCO2)cc(C(C)(C)C)c1O (configuration not stated) |  |  |  | 64.9% [100 µM] (inactive) and 75.7% [100 µM] (inactive) |  |  | 
N#CC1C(=O)N(c2ccccc2)NC12OC(=O)c1ccncc12 (configuration not stated) |  |  |  | 85.8% [20 µM] (inactive) and 87.1% [20 µM] (inactive) |  |  | 
O=c1c(-c2ccc3c(c2)OCO3)coc2c3c(ccc12)OCO3 |  |  |  | -45% [100 µM] (active) and -62.5% [100 µM] (active) |  |  | 
Nc1nc(Nc2cc(F)c(Cl)c(F)c2)cc(=O)[nH]1 |  |  |  | 65.9% [100 µM] (inactive) and -23.3% [100 µM] (active) |  |  | 

SMILES | growth (BT-549 breast) | growth (MDA-MB-435 melanoma) | growth (SW-620 colon) | growth (MCF7 breast) | growth (HCT-116 colon) | growth (HCC-2998 colon) | growth (KM12 colon)
CC(=O)c1cc2c(s1)C(=O)c1sccc1C2=O |  |  |  | -67.2% [100 µM] (active) and -100% [100 µM] (active) |  |  | 
Cc1cc(N2CCCC2)c([N+](=O)[O-])cc1[N+](=O)[O-] |  |  |  | 65.2% [100 µM] (inactive) and 89% [100 µM] (inactive) |  |  | 
Cc1ccccc1-n1nnc(C(=O)Nc2nc(-c3ccccc3)c(-c3ccccc3)s2)c1C | 89.7% [50 µM] (inactive) | 82.7% [50 µM] (inactive) |  | 72.2% [50 µM] (inactive) | 62.6% [50 µM] (inactive) | 99.1% [50 µM] (inactive) | 81.4% [50 µM] (inactive)
N#CC1=C(N)OC(c2cccc([N+](=O)[O-])c2)C1(C#N)C#N (configuration not stated) |  |  |  | -9.78% [100 µM] (active) and -88.5% [100 µM] (active) |  |  | 
CC#CC#C/C=C1/C=CC2(CCCCO2)O1 (configuration not stated) |  |  |  | 53.8% [100 µM] (inactive) and 0.753% [100 µM] (active) |  |  | 
Oc1ccc(/C=C/c2cc(O)cc3c2C(c2cc(O)cc(O)c2)C(c2ccc(O)c(O)c2)O3)cc1 (configuration not stated) |  |  |  | -7.74% [100 µM] (active) and -48.3% [100 µM] (active) |  |  | 
CCCn1c2c(c3ccccc3c1=O)C(=O)c1ccccc1-2 |  |  |  | 51.4% [100 µM] (inactive) and 17.4% [100 µM] (inactive) |  |  | 
CC(=O)c1cc2c(s1)C(=O)c1scc(C(C)=O)c1C2=O |  |  |  | -68.6% [100 µM] (active) and -79.8% [100 µM] (active) |  |  | 
Cc1ccccc1-c1cc(-c2ccc(Br)s2)[nH]c(=O)c1C#N | 105% (inactive) | 103% (inactive) |  | 92.3% (inactive) | 93.3% (inactive) | 104% (inactive) | 105% (inactive)
Oc1ccccc1-c1n[nH]c(-c2ccccc2O)n1 |  |  |  | -10.7% [100 µM] (active) and -76.4% [100 µM] (active) |  |  | 
O=S(=O)(OCCO)c1ccccc1 | 105% (inactive) | 98.2% (inactive) |  | 94.9% (inactive) | 104% (inactive) | 113% (inactive) | 103% (inactive)
C#CCn1c2c(c3ccccc3c1=O)C(=O)c1ccccc1-2 |  |  |  | 11.6% [100 µM] (inactive) and 10.4% [100 µM] (inactive) |  |  | 
CCCCOC(=O)C1CN2C(=NC1(C(F)(F)F)C(F)(F)F)Sc1ccccc12 (configuration not stated) |  |  |  | 6.83% [100 µM] (active) and 25.5% [100 µM] (inactive) |  |  | 
N#C/C(=C\c1ccc[nH]1)c1cc2ccccc2[nH]1 | 66.9% (inactive) | 83.2% (inactive) |  | 9.04% (active) | 63.4% (inactive) | 63.8% (inactive) | 30.7% (inactive)
COc1ccc(OC)c(/C=C2\Oc3cc(O)ccc3C2=O)c1 | 79.8% (inactive) | 82.7% (inactive) |  | 94.2% (inactive) | 79.2% (inactive) | 99.3% (inactive) | 108% (inactive)
CC(C)C1OC23CCCCC2C(C#N)(C#N)C1(C#N)C(=N)O3 (configuration not stated) |  |  |  | -20.4% [100 µM] (active) |  |  | 
COc1cc2c(cc1O)Cc1c-2[n+](C)cc2cc(OC)c(OC)cc12 |  |  |  | 19.5% [100 µM] (inactive) and 0.687% [100 µM] (active) |  |  | 
CCOC(=O)c1nc2cc(C(F)(F)F)ccc2nc1Nc1ccc(F)cc1 |  |  |  | 34% [100 µM] (inactive) and 3.76% [100 µM] (active) |  |  | 
O=c1[nH]c(=O)n(C2CC(O)C(CO)O2)cc1Br (configuration not stated) |  |  |  | 29% [100 µM] (inactive) and -14.9% [100 µM] (active) |  |  | 
CCCCNNC(=O)c1ccc(Br)cc1 | 78.7% (inactive) | 36.5% (inactive) |  | 48% (inactive) | 19.5% (inactive) | 61.4% (inactive) | 78.1% (inactive)
COc1cc(Cn2cc(F)c(=O)[nH]c2=O)cc(OC)c1 | 95.4% [50 µM] (inactive) | 109% [50 µM] (inactive) |  | 104% [50 µM] (inactive) | 111% [50 µM] (inactive) | 114% [50 µM] (inactive) | 108% [50 µM] (inactive)
O=c1c2ncn(C3CCCCO3)c2n(-c2ccccc2)c(=S)n1-c1ccccc1 (configuration not stated) |  |  |  | 43.5% [100 µM] (inactive) and 61.3% [100 µM] (inactive) |  |  | 
O=c1[nH]c(=S)c2c(n1CCCO)CCC2 | 107% (inactive) | 97% (inactive) | 103% (inactive) | 96.5% (inactive) | 99.1% (inactive) | 108% (inactive) | 105% (inactive)
CCSc1nnc2c3cc(Br)ccc3n(C)c2n1 | 95.6% (inactive) | 104% (inactive) |  | 84.3% (inactive) | 95.6% (inactive) | 111% (inactive) | 103% (inactive)
CC(=O)OC(C)c1cc2c(s1)C(=O)c1ccsc1C2=O (configuration not stated) |  |  |  | -61.2% [100 µM] (active) and -98.9% [100 µM] (active) |  |  | 
Cn1c2ccccc2c2nn(C(=O)c3ccccc3)c(=O)nc21 | 114% (inactive) | 105% (inactive) |  | 101% (inactive) | 109% (inactive) | 107% (inactive) | 106% (inactive)
CCOC(=O)c1[nH]c2cc(Cl)ccc2c1[C@@H](C(=O)NC(C)(C)C)N(CC)C(=O)CCCCC#Cc1cccc2c1CN(C1CCC(=O)NC1=O)C2=O (some centres not stated) | 3.98% (active) | 18.1% (inactive) |  | 12.5% (inactive) | 24.6% (inactive) | 6.54% (active) | 10.3% (inactive)
